Reference: PubChem BioAssay AID493192 (National Center for Advancing Translational Sciences (NCATS), 2011)
Records with an inconclusive call do not appear. Where a call stands in place of a potency, no number is given. Active and inactive are the calls of the source. Calls follow the shape of the dose curve; as a rule, active = well fitted activation curve with a large enough effect; inconclusive = small, poorly fitted or top-dose-only effect; inactive = no such curve, though single readings can be large or run the other way.

Experiment: qHTS Assay for Identifying a Potential Treatment of Ataxia-Telangiectasia: Hit Validation;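 also: phospho-KAP1 level by AlphaLISA as a proxy for ATM-like kinase activity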
Settings: Ataxia-telangiectasia cell-based hit validation qHTS, in ATM-null A-T patient fibroblasts; series mostly up to 76.9 µM
Outline: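 KAP-1 phosphorylation was read by AlphaLISA as a measure of ATM-like activity in ATM-null F2112 fibroblasts. Compounds spanned up to 76.7 uM final, with 60 min exposure at 37C and a 6 hr detection incubation at 25C.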
Potency is read from the fitted curve at half-maximal effect.

Row | SMILES | Potency
1 | CCOC(=O)CNS(=O)(=O)Cc1ccccc1 | inactive
2 | CNC(=O)Cc1csc2ccc(C)cc12 | inactive
3 | CCCN1C2CCCC1CC(NC(=S)Nc1cccc(C)c1C)C2 (centres undefined) | inactive
4 | CCOc1cccc(C(=O)Nc2ccccc2N2CCN(C(=O)C(C)C)CC2)c1 | inactive
5 | CCOC(=O)N1CCC(NC(=O)C2CCN(S(=O)(=O)c3cccc4cccnc34)CC2)CC1 | inactive
6 | CC(=O)c1sc2nc(C)c3c(c2c1N)CCCC3 | inactive
7 | O=C(O)c1ccc(C2Nc3ccccc3C(=O)N2Cc2ccccc2)cc1 (centres undefined) | inactive
8 | O=C(O)c1ccc(/C=C/c2nc3ccccc3c(=O)[nH]2)cc1 | inactive
9 | Cc1ccc(OCC(=O)N(Cc2cccs2)C2CCS(=O)(=O)C2)cc1C (centres undefined) | inactive
10 | OC(CN1CCCCC1)Cn1c2ccc(Cl)cc2c2cc(Cl)ccc21 (centres undefined) | inactive
11 | N=c1ccn(Cc2ccc([N+](=O)[O-])cc2)cc1 | inactive
12 | CC1C(c2ccccc2)N(C)C(c2ccccc2)CC1(O)c1ccccc1 (centres undefined) | 13 µM (active)
13 | O=C(OCCc1cc2ccccc2c(=O)o1)c1cccc(Br)c1 | inactive
14 | COc1ccc(C(=O)N2CCCC2(C#N)c2ccccc2)cc1[N+](=O)[O-] (centres undefined) | inactive
15 | COc1cc(CCC(C)NCc2ccccc2)ccc1O (centres undefined) | inactive
16 | COc1ccccc1C1CCN(C(=O)c2ccc(Cl)cc2)CC1 | inactive
17 | CC(=O)Nc1ccc(NC(=O)CSc2nnnn2-c2ccc(F)cc2)cc1 | inactive
18 | CCCN1CN(c2ccccc2)C(=S)N(c2ccccc2)C1 | inactive
19 | COc1ccc2c(c1)c(N=NC(N)=S)c(O)n2CC(=O)c1ccccc1 | inactive
